Measurements published in PubChem BioAssay AID1159580 (chemical genetic matrix, 2015).
Screen size: about 5,500 compounds; about 2,000 (36%) were called active. Another 18% or so got no clear call; they are omitted. No stated cut-off is given here; in the data, active means normalized growth mostly below about 0.91 (no sharp cut-off); inconclusive means no clear call, values can overlap the other calls; inactive means mostly above about 0.92. The list shows a part of the results.

Assay: chemical genetic growth profiling, strain panel (AID 1159580);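 further: tested at 20 µM; growth read once vehicle control cultures reached saturation at 30 °C; 1 = growth at the plate median or of vehicle wells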
Settings: S. cerevisiae deletion strains, growth OD

Measured: normalized growth

CNS(=O)(=O)Cc1ccc2[nH]cc(CCN(C)C)c2c1
inactive: locus YAL021C, strain ccr4, stronger effect = lower value 0.999 | locus YAL026C, strain drs2, stronger effect = lower value 1.02 | locus YAL030W, strain snc1, stronger effect = lower value 1.02 | locus YBL061C, strain skt5, stronger effect = lower value 1.03 | locus YBR009C, strain hhf1, stronger effect = lower value 1.03 | locus YBR023C, strain chs3, stronger effect = lower value 1.03 | locus YBR171W, strain sec66, stronger effect = lower value 1.04 | locus YBR231C, strain swc5, stronger effect = lower value 1.03 | locus YBR279W, strain paf1, stronger effect = lower value 1.02 | locus YCL011C, strain gbp2, stronger effect = lower value 1.02 | locus YCL016C, strain dcc1, stronger effect = lower value 1.02 | locus YCL069W, strain vba3, stronger effect = lower value 1.03 | locus YCR088W, strain abp1, stronger effect = lower value 1.03 | locus YDL005C, strain med2, stronger effect = lower value 1.04 | locus YDL040C, strain nat1, stronger effect = lower value 1.02 | locus YDR001C, strain nth1, stronger effect = lower value 1.04 | locus YDR069C, strain doa4, stronger effect = lower value 1.02 | locus YDR137W, strain rgp1, stronger effect = lower value 1.04 | locus YDR159W, strain sac3, stronger effect = lower value 1.03 | locus YDR195W, strain ref2 1 | locus YDR297W, strain sur2, stronger effect = lower value 1.02 | locus YDR334W, strain swr1, stronger effect = lower value 1.02 | locus YDR335W, strain msn5, stronger effect = lower value 1.02 | locus YDR392W, strain spt3, stronger effect = lower value 1.01 | locus YEL003W, strain gim4, stronger effect = lower value 1.02 | locus YEL037C, strain rad23, stronger effect = lower value 1.03 | locus YEL061C, strain CIN8 (second series), stronger effect = lower value 1.03 | locus YER015W, strain faa2, stronger effect = lower value 1.02 | locus YER016W, strain bim1, stronger effect = lower value 1.02 | locus YER111C, strain swi4, stronger effect = lower value 1.02 | locus YER155C, strain BEM2 (second series), stronger effect = lower value 1 | locus YFR010W, strain ubp6, stronger effect = lower value 1.03 | locus YGL167C, strain pmr1, stronger effect = lower value 1.03 | locus YGL173C, strain kem1, stronger effect = lower value 1.05 | locus YGL227W, strain vid30, stronger effect = lower value 1.03 | locus YGL240W, strain doc1, stronger effect = lower value 1.02 | locus YGL253W, strain hxk2, stronger effect = lower value 1.02 | locus YHR013C, strain ard1, stronger effect = lower value 1.07 | locus YHR027C, strain rpn1, stronger effect = lower value 1.04 | locus YHR030C, strain SLT2, stronger effect = lower value 1.07 | locus YHR079C, strain IRE1, stronger effect = lower value 1.05 | locus YHR142W, strain chs7, stronger effect = lower value 1.04 | locus YJL092W, strain hpr5, stronger effect = lower value 1.03 | locus YJL095W, strain BCK1 (second series), stronger effect = lower value 1.02 | locus YJL095W, strain BCK1, stronger effect = lower value 1.01 | locus YJL115W, strain asf1, stronger effect = lower value 1.03 | locus YJL129C, strain trk1, stronger effect = lower value 1.07 | locus YJL154C, strain vps35, stronger effect = lower value 1.03 | locus YJL164C, strain tpk1, stronger effect = lower value 1.02 | locus YJL166W, strain qcr8, stronger effect = lower value 1.02 | locus YJL187C, strain SWE1, stronger effect = lower value 1.03 | locus YJR066W, strain TOR1, stronger effect = lower value 0.977 | locus YKL160W, strain elf1, stronger effect = lower value 1.02 | locus YKR026C, strain gcn3, stronger effect = lower value 1.03 | locus YKR091W, strain srl3, stronger effect = lower value 1.01 | locus YLL001W, strain dnm1, stronger effect = lower value 1.02 | locus YLL026W, stronger effect = lower value 1.01 | locus YLL041C, strain sdh2, stronger effect = lower value 1.02 | locus YLR027C, strain aat2, stronger effect = lower value 1.01 | locus YLR113W, strain HOG1, stronger effect = lower value 0.935 | locus YLR221C, strain rsa3, stronger effect = lower value 1.02 | locus YLR258W, strain gsy2, stronger effect = lower value 1.03 | locus YLR262C, strain YPT6 (second series), stronger effect = lower value 1.04 | locus YLR320W, strain mms22, stronger effect = lower value 1.04 | locus YLR342W, strain FKS1, stronger effect = lower value 1.02 | locus YLR357W, strain rsc2, stronger effect = lower value 1.02 | locus YLR370C, strain arc18, stronger effect = lower value 1.01 | locus YLR384C, strain iki3, stronger effect = lower value 1.03 | locus YML120C, strain ndi1, stronger effect = lower value 1.02 | locus YMR058W, strain fet3, stronger effect = lower value 1.04 | locus YMR125W, strain sto1, stronger effect = lower value 1.02 | locus YMR129W, stronger effect = lower value 1.01 | locus YMR205C, strain PFK2, stronger effect = lower value 1.05 | locus YMR231W, strain pep5, stronger effect = lower value 1.03 | locus YNL071W, strain lat1, stronger effect = lower value 1.03 | locus YNL183C, strain NPR1, stronger effect = lower value 0.97 | locus YNL209W, strain ssb2, stronger effect = lower value 1.02 | locus YNL248C, strain rpa49, stronger effect = lower value 1.06 | locus YNL322C, strain KRE1 (second series), stronger effect = lower value 1.02 | locus YNR049C, strain mso1, stronger effect = lower value 1.02 | locus YOR001W, strain rrp6, stronger effect = lower value 1.03 | locus YOR070C, strain gyp1, stronger effect = lower value 1.03 | locus YOR080W, strain dia2, stronger effect = lower value 1.03 | locus YOR083W, strain WHI5, stronger effect = lower value 1.01 | locus YOR106W, strain vam3, stronger effect = lower value 1.05 | locus YOR231W, strain MKK1, stronger effect = lower value 1.03 | locus YOR265W, strain rbl2, stronger effect = lower value 1.01 | locus YOR270C, strain vph1, stronger effect = lower value 1.1 | locus YOR290C, strain snf2, stronger effect = lower value 1.02 | locus YPL051W, strain arl3, stronger effect = lower value 1.02 | locus YPL078C, strain atp4, stronger effect = lower value 1.02 | locus YPL106C, strain sse1, stronger effect = lower value 1.03 | locus YPL240C, strain hsp82, stronger effect = lower value 1.02 | locus YPL256C, strain CLN2, stronger effect = lower value 1.06
